Assay outcomes (PubChem BioAssay)
STK33 kin inh: human STK33 kinase inhibition; Q9BYT3; ADP-Glo luminescence, MBP substrate; inhibition, % at 12.5 µM; 27,000 tested, 0.44% active; in the data active means inhibition above about 20%
Target sequence (Q9BYT3 whole entry, looked up): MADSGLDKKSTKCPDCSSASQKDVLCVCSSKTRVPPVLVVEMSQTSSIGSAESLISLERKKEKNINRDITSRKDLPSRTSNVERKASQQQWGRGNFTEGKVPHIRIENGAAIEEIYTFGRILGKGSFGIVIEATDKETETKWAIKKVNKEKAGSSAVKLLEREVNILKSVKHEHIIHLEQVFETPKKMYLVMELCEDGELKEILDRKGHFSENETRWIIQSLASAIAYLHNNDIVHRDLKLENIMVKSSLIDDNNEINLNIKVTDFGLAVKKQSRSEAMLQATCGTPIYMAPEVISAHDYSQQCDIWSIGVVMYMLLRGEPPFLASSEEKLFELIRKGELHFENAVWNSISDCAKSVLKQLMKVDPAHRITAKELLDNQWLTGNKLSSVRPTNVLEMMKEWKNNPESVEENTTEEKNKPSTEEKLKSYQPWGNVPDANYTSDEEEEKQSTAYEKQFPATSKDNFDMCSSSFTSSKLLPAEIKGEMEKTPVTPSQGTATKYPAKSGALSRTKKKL
NOMO-1 viab: STK33 inhibitor candidate reducing NOMO-1 cell viability; NOMO-1 AML viability, CellTiter-Glo luminescence, 72 h; inhibition, % (test concentration not listed); 37,000 tested, 7.5% active; in the data active means inhibition above about 80%
PD-1 reversal: activators reversing PD-1 mediated T-cell inhibition; primary human CD4 T cells, PD-L1 beads, CellTiter-Glo 96 h; activation, % (no concentration beside the values); 29,000 tested, under 10 active; AID 2316; call rule not given here;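 further: 0% = median vehicle wells and 100% = positive control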
Numbers without * were called inactive. Only a selection was taken, and hits are over-represented in it overall.

Screening C[C@@H]1CN([C@H](C)CO)C(=O)Cc2cc(NC(=O)Nc3ccc(C(F)(F)F)cc3)ccc2O[C@@H]1CN(C)S(=O)(=O)c1ccc(F)cc1 returned STK33 kin inh 4, NOMO-1 viab 90* and PD-1 reversal -1.
Screening COc1cccc(NC(=O)CSc2nnc(-c3ccco3)n2-c2ccccc2)c1 returned STK33 kin inh 0, NOMO-1 viab 40 and PD-1 reversal -2.
CCCc1cc(=O)oc2cc(OC(=O)/C=C/c3cccs3)ccc12 was read as NOMO-1 viab 33 and PD-1 reversal -1.
For CCn1c2ccccc2c2cc(NC(=O)CCN3C(=O)c4ccccc4C3=O)ccc21 the results were STK33 kin inh -2, NOMO-1 viab 1 and PD-1 reversal 1.
Screening O=C(NCCC(c1ccccc1)c1ccccc1)c1cc2ccccc2c(=O)o1 returned NOMO-1 viab 27 and PD-1 reversal 0.
For CCOC(=O)c1ccc(NC(=O)Cn2c(C(F)(F)F)nc3ccccc32)cc1 the results were STK33 kin inh 2 and NOMO-1 viab 34.
`C[C@@H]1CCCCO[C@H](CN(C)Cc2ccc3c(c2)OCO3)[C@@H](C)CN([C@H](C)CO)C(=O)c2cc(NC(=O)Nc3ccc(C(F)(F)F)cc3)ccc2O1` gave STK33 kin inh 3 and NOMO-1 viab 84*.
Cc1cc(C)c2c(CC(=O)N(CC#N)CC#N)coc2c1 was read as STK33 kin inh -1 and NOMO-1 viab 2.
C[C@H]1CN([C@@H](C)CO)C(=O)c2cccc(NC(=O)Nc3ccc4c(c3)OCO4)c2O[C@@H]1CN(C)Cc1ccc(Cl)c(Cl)c1 was read as NOMO-1 viab 91*.
C[C@@H]1CCCCO[C@H](CN(C)Cc2ccc(C(F)(F)F)cc2)[C@@H](C)CN([C@H](C)CO)C(=O)c2cc(NC(=O)NC3CCCCC3)ccc2O1 was read as STK33 kin inh 6, NOMO-1 viab 94* and PD-1 reversal -5.
COc1ccccc1NC(=O)C1C=C2C=CC=CC2OC1=Nc1ccccc1F (centres undefined) was read as NOMO-1 viab 40 and PD-1 reversal 0.
Screening O=C(/C=C/c1ccccc1)OC[C@]12O[C@H]1[C@@H](O)[C@@H]1C=CO[C@@H](O[C@@H]3O[C@H](CO)[C@@H](O)[C@H](O)[C@H]3O)[C@@H]12 returned STK33 kin inh 1, NOMO-1 viab 22 and PD-1 reversal 0.
CCOc1cc(S(=O)(=O)NCc2cccnc2)ccc1Cl was read as STK33 kin inh -2, NOMO-1 viab 28 and PD-1 reversal 1.
Screening Cc1ccc2oc(C(=O)Nc3sc4c(c3C(=O)NCc3ccco3)CCC4)c(C)c2c1 returned STK33 kin inh 0 and NOMO-1 viab 120*.
Screening COc1cc2oc(-c3ccc(O)cc3)cc(=O)c2c(O)c1OC returned STK33 kin inh 60*, NOMO-1 viab 42 and PD-1 reversal -2.
COC(=O)c1ccc(NC(=O)CN(c2ccc(Cl)cc2C)S(C)(=O)=O)cc1 was read as STK33 kin inh 5, NOMO-1 viab 5 and PD-1 reversal 1.
N#CC(C(=O)c1ccco1)c1nc2ccccc2[nH]1 (centres undefined) was read as STK33 kin inh 67*, NOMO-1 viab 64 and PD-1 reversal 0.
Screening C/C(=C\CC(C)(C)/C=C/Cc1ccoc1)C(=O)O returned STK33 kin inh -4, NOMO-1 viab -3 and PD-1 reversal 0.
O=C(Nc1ccccc1C(=O)NCc1ccco1)c1ccccc1I was read as STK33 kin inh 0, NOMO-1 viab 42 and PD-1 reversal 1.
For C[C@H](CO)N1C[C@H](C)[C@@H](CN(C)Cc2ccc(Oc3ccccc3)cc2)Oc2c(NC(=O)Nc3ccccc3)cccc2C1=O the results were NOMO-1 viab 85* and PD-1 reversal -8.
C[C@@H]1CN([C@H](C)CO)C(=O)Cc2cc(NS(=O)(=O)c3ccc(F)cc3)ccc2O[C@H]1CN(C)Cc1ccc(C(=O)Nc2ccccc2N)cc1 was read as NOMO-1 viab inconclusive and PD-1 reversal -3.
C[C@H]1CN([C@@H](C)CO)C(=O)c2cc(NC(=O)C3CCCCC3)ccc2O[C@@H]1CN(C)Cc1ccncc1 was read as STK33 kin inh -7, NOMO-1 viab 25 and PD-1 reversal -2.
`COc1ccc([N+](=O)[O-])cc1NC(=O)CN(C)S(=O)(=O)c1ccc(Br)cc1` gave STK33 kin inh 1, NOMO-1 viab -6 and PD-1 reversal 1.
Screening O=C(Nc1ccc(I)cc1C(=O)NCC1CCCO1)c1cccnc1 (centres undefined) returned STK33 kin inh 4 and NOMO-1 viab -17.
Screening CCC(=O)Nc1ccc2c(c1)N(CC)C(C)(C)CC2C (centres undefined) returned NOMO-1 viab 99* and PD-1 reversal 1.
`COc1ccc(S(=O)(=O)Nc2ccc3c(c2)C(=O)N([C@@H](C)CO)C[C@@H](C)[C@@H](CN(C)Cc2ccc(C(=O)Nc4ccccc4N)cc2)O3)cc1` gave NOMO-1 viab 110* and PD-1 reversal 0.
Screening C[C@@H]1CN([C@@H](C)CO)C(=O)c2cc(NC(=O)CCCCCC(=O)Nc3ccccc3N)ccc2O[C@@H]1CN(C)Cc1ccc(-c2ccccc2)cc1 returned NOMO-1 viab 46 and PD-1 reversal 2.
Cc1ccc(S(=O)(=O)N2Cc3ccccc3C(C)CC23CCCCC3)cc1 (centres undefined) was read as NOMO-1 viab 88* and PD-1 reversal 0.
Screening C=C1C(=O)O[C@H]2[C@H]1[C@@H](OC(=O)C(C)(O)C(C)Cl)C(OC(C)=O)/C(C(=O)OC)=C\CC[C@@]1(C)O[C@H]21 (some centres undefined) returned STK33 kin inh 0, NOMO-1 viab 119* and PD-1 reversal -10.
`CCCNC(=O)Nc1ccc(N2CCC(C(F)(F)F)CC2)nc1` gave NOMO-1 viab -34 and PD-1 reversal 0.
Cc1ccc(NC(=O)CSc2nnc(-c3ccccc3F)n2C)cc1[N+](=O)[O-] was read as STK33 kin inh -2, NOMO-1 viab 8 and PD-1 reversal 0.
COC(=O)c1ccccc1NC(=O)C(C)Oc1cccc(Cl)c1 (centres undefined) was read as STK33 kin inh -1, NOMO-1 viab 6 and PD-1 reversal -2.
Screening COc1ccc(CN(C)C[C@H]2OCCCC[C@@H](C)Oc3ccc(NC(=O)Nc4ccc(C(F)(F)F)cc4)cc3C(=O)N([C@H](C)CO)C[C@@H]2C)cc1 returned STK33 kin inh -1 and NOMO-1 viab 85*.
For COc1ccc(C(=O)NCCSc2ccccn2)cc1 the results were STK33 kin inh 0, NOMO-1 viab 25 and PD-1 reversal 1.
For Fc1ccccc1OCCSc1nc2ccccc2s1 the results were NOMO-1 viab 12 and PD-1 reversal 0.
COc1ccc(S(=O)(=O)Nc2ccc3c(c2)CC(=O)N([C@@H](C)CO)C[C@@H](C)[C@@H](CN(C)Cc2ccc(Cl)c(Cl)c2)O3)cc1 was read as STK33 kin inh 5 and NOMO-1 viab 107*.
For C[C@H](CO)N1C[C@H](C)[C@@H](CN(C)CC2CCCCC2)Oc2c(NC(=O)Nc3ccc(C(F)(F)F)cc3)cccc2C1=O the results were NOMO-1 viab 121* and PD-1 reversal -5.
`O=c1cc(CSc2cccc3cccnc23)c2ccc(O)cc2o1` gave NOMO-1 viab 110* and PD-1 reversal -6.
